Assay results reported in PubChem BioAssay AID765 (NMMLSC, 2007).
Values without a mark were called inactive. The source made the active and inactive calls. Rule as the data show it: active = inhibition above about 31%; inactive = the rest.

Molecular target: N-formyl peptide receptor 2 (Homo sapiens) (UniProt P25090)
Test: FPRL1 fluorescent ligand binding inhibitors, cell-based, flow cytometry, single concentration (AID 765)
Conditions: FPRL1-expressing cells, active compounds read high; at 5.1 µM unless noted

Sequence of N-formyl peptide receptor 2 (Homo sapiens) (P25090 whole entry, looked up): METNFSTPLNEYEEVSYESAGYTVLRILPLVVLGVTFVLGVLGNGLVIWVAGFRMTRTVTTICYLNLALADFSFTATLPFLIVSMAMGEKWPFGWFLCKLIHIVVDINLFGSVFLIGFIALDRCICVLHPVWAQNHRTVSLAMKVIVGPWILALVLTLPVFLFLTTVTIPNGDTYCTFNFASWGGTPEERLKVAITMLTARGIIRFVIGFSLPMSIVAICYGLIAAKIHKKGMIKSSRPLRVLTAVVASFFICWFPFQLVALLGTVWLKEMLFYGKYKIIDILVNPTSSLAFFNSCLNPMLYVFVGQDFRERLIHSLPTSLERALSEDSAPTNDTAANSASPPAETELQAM

Structure (SMILES)	inhibition
COc1ccc(-c2cn3cccnc3n2)cc1NC(=O)c1ccccc1Br	3.2% [at 5.3 µM]
COc1ccccc1-c1cc(C(F)(F)F)nc(N2CCN(Cc3ccccc3)CC2)n1	14.1% [at 5.2 µM]
Clc1ccccc1-c1nc(N2CCN(c3ccccc3)CC2)nc2ccc(Br)cc12	-7.9% [at 4.6 µM]
Cc1ccc2nc(N3CCN(c4ccccc4Cl)CC3)nc(-c3ccccc3)c2c1	33.4% [at 5.4 µM] (active)
O=C(c1ccc(Cl)cc1)N1CCN(c2nc(-c3ccccc3)c3ccccc3n2)CC1	1.6% [at 5.2 µM]
CC(=O)N1CCN(c2nc(-c3ccccc3)c3cc(C)ccc3n2)CC1	5.6% [at 6.4 µM]
O=C(c1cccc(F)c1)N1CCN(c2nc(-c3ccc(F)cc3)cc(C(F)(F)F)n2)CC1	2.3% [at 5 µM]
CC1CCc2nc(N3CCN(Cc4ccccc4)CC3)nc(C(F)(F)F)c2C1 (configuration not stated)	-10.7% [at 5.7 µM]
COc1ccc(-c2nc(N3CCN(C)CC3)[nH]c(=O)c2C#N)cc1	-9.7% [at 6.8 µM]
COc1ccc(-c2cn3cccnc3n2)cc1NC(=O)C1CCCCC1	1.2% [at 6.3 µM]
FC(F)(F)c1cc(-c2cccs2)nc(N2CCN(C(c3ccccc3)c3ccccc3)CC2)n1	-11% [at 4.6 µM]
Clc1cccc(-c2nc(N3CCN(Cc4ccccc4)CC3)nc3c2COc2ccccc2-3)c1	0.5% [at 4.7 µM]
